Reference: PubChem BioAssay (Tox21)
Values joined by “and” are separate entries in the source; they are usually repeats but may differ in a detail not shown here. Identical values can stand only once. Records with an inconclusive call do not appear. A call without a number means that no potency is given here. More than one record can exist for a structure, and the calls need not agree. Active and inactive are the calls of the source. The call rests on the fitted dose curve.

Assay: qHTS assay to identify small molecule agonists of H2AX - cell viability counter screen (AID 1224847); further: nearly all actives have a fitted effect of over 30% in size; on activity change, negative = cytotoxicity: top concentration of the series differs between compounds
Details: CHO-K1 viability, CellTiter-Glo luminescence, 3 h; series mostly up to 154 µM; activity change, negative = cytotoxicity: at the top concentration
Description: National Center for Advancing Translational Sciences [NCATS]
NIH Chemical Genomics Center [NCGC]
U.S. Environmental Protection Agency [EPA]
National Institutes of Environmental Health Sciences [NIEHS]
National Toxicology Program [NTP]
U.S. Food and Drug Administration [FDA]
HTRF phospho-H2AX (Ser139) assay (Cisbio Bioassays, US) enables the quantitative detection of the histone variant H2AX when phosphorylated on serine 139. When double-stranded DNA breaks, either by ionizing radiation or endogenous physiological processes, H2AX becomes phosphorylated at Ser139. This phospho-Ser139 serves as a sensitive biomarker for the detection of such breaks, localizing the site of DNA repair. So, HTRF phospho-H2AX Ser139 is a pertinent assay to study genome stability, the cell cycle, DNA repair, and it serves as a biomarker for cancer, and to understand aging. Wild type CHO-K1 cells were used to identify the inducers of Phospho-H2AX Ser 139 from the Tox21 compound collections. Also cytotoxicity of the Tox21 10K compound library against the CHO-K1 cell line was tested by measuring the cell viability using CellTiter-Glo assay (Promega, Madison, WI).
Tox21 Assay Protocol Summary:
The CHO-K1 cells suspended in culture medium containing 10% FBS were dispensed at 1000 cells/ 3 ul/well in 1536-well white wall/solid bottom plates (Greiner Bio-One North America, NC) using a Multidrop Combi (Thermo Fisher Scientific Inc., Waltham, MA). After the assay plates were incubated at 37C overnight, 23 nl of compounds at 15 concentrations (from 5-48 columns) or positive control (from 1 to 4 columns) were transferred to the assay plates using a Pintool station (Wako, San Diego, CA) into each well resulting in a final DMSO concentration of 0.76%. After 3hr incubation at 37C, 3 uL/well CellTiter-Glo luminescent cell viability reagent (Promega Corporation, Madison, WI) was added using a Flying Reagent Dispenser (FRD) (Aurora Discovery, CA). After incubation at room temperature for 30 min, the luminescence intensity was read using a ViewLux plate reader (PerkinElmer, Waltham, MA).
Potency means the concentration at half of the fitted maximal effect.

Structure (SMILES) | Potency | activity change, negative = cytotoxicity
CC(C)(N=C=O)c1cccc(C(C)(C)N=C=O)c1 | inactive | 
Cc1ccc(N)c(S(=O)(=O)O)c1 | inactive | 
CCCCCCCCCCC=CC1CC(=O)OC1=O (stereo not given) | inactive | 
CC(C)(CO)COC(=O)C(C)(C)CO | inactive | 
Cc1ccc(C)c(C)c1 | inactive | 
O=S(=O)(O)c1cc(S(=O)(=O)O)c2c(N=Nc3ccccc3)c(O)ccc2c1 | inactive | 
O=C1N=C(O)CN1/N=C/c1ccc(-c2ccc([N+](=O)[O-])cc2)o1 |  | 3.3% [at 70.9 µM] (inactive)
Clc1cc(Cl)c(Cl)cc1Cl | inactive | 
OCC1CCCO1 (stereo not given) | inactive | 
CC(=O)Nc1ccc(C(=O)O)cc1 | inactive | 
Clc1ccc(Cl)c(Cl)c1Cl | inactive | 
CS(=O)(=O)Nc1ccc([N+](=O)[O-])cc1Oc1ccccc1 | inactive | 
C=C(C)C(=O)OCCC[Si](OC)(OC)OC | inactive | 
Cc1ccc(C(=O)O)o1 | inactive | 
COC(=O)c1ccccc1O | inactive | 
CCCCC(CC)C(=O)OCCOCCOCCOC(=O)C(CC)CCCC (stereo not given) | inactive | 
CC1Cc2ccccc2N1NC(=O)c1ccc(Cl)c(S(N)(=O)=O)c1 (stereo not given) | inactive | 
Cc1cc(Cc2ccc(N)c(C)c2)ccc1N | inactive | 
Oc1ccc(OCc2ccccc2)cc1 |  | -6.25% [at 70.9 µM] (inactive)
CCCCCCCCCCCCN | inactive and 20.1 µM (active) | 

Structure (SMILES) | Potency | activity change, negative = cytotoxicity
ClC1=C(Cl)C(Cl)(Cl)C(Cl)=C1Cl | inactive | 
O=[N+]([O-])c1cc(N(CCO)CCO)ccc1NCCO | 50.4 µM (active) and 50.5 µM (active) | 
CC1(C)CC(N=C=O)CC(C)(CN=C=O)C1 (stereo not given) | inactive | 
CC1COc2ccccc2N1C(=O)C(Cl)Cl (stereo not given) | inactive | 
O=S(=O)(Oc1ccc(Cl)cc1Cl)c1ccccc1 | 91.4 µM (active) and 50.5 µM (active) | 
CC[Si](OC(C)=O)(OC(C)=O)OC(C)=O | inactive | 
Nc1cc(-c2ccncc2)c[nH]c1=O |  | -6.05% [at 70.9 µM] (inactive)
O=C(Cl)c1c(Cl)c(Cl)c(C(=O)Cl)c(Cl)c1Cl | inactive | 
COC(=O)Nc1nc2ccc(Sc3ccccc3)cc2[nH]1 | inactive | 
CN(C)c1ccc(C(=N)c2ccc(N(C)C)cc2)cc1 | 39.6 µM (active) and 24.4 µM (active) | 
CCCCCCCCC | inactive | 
NCCc1ccc(O)c(O)c1 | inactive | 
CCCCCCC(C)(C)S | inactive | 
OC1CCCC1 | inactive | 
CCCCOCCO | inactive | 
OC[C@@H](O)[C@@H](O)[C@H](O)[C@@H](O)CO | inactive | 
CCC(C)C=O (stereo not given) | inactive | 
CC1=CC[C@H]2C[C@@H]1C2(C)C | inactive | 
NS(=O)(=O)c1cc2c(cc1Cl)NC=NS2(=O)=O | inactive | 
O=C(O)c1cc(-c2ccccc2)nc2ccccc12 | inactive | 
